Hit rate of the full screen: of about 290,000 compounds, about 27,000 (9.3%) were called active. The sample as a whole holds a higher share of actives than the screen did. A number with no mark means an inactive call. Cut-off read from the data, not from the text of the source: active = inhibition mostly above about 28% (no sharp cut-off); inactive = mostly below about 43%.
Experiment: A qHTS for Small Molecule Inhibitors of Shiga Toxin; note: 0% is about no effect
Details: Vero cells, Shiga toxin protein synthesis inhibition reporter; at 38.7 µM, active compounds read high

Row | SMILES | inhibition
1 | CC(=O)NC(CC(=O)Nc1cccc(S(=O)(=O)N2CCCC2)c1)c1ccccc1 (configuration not stated) | -34.1%
2 | CCc1cc(C(N)=O)c(NC(=O)c2ccc(OC)cc2)s1 | 33.1% (active)
3 | COc1cccc(NS(=O)(=O)c2ccc(-c3coc(C)n3)cc2)c1 | -7.18%
4 | CC(NC(=O)CSc1nc2c(cc1C#N)CN(C)CC2)c1ccccc1 (configuration not stated) | -9.63%
5 | N#Cc1cccc(CSc2ncnc(N)n2)c1 | 3.32%
6 | CN(C)c1ccnc2sc(C(=O)c3ccccc3)c(N)c12 | 25.4% (active)
7 | COc1ccc(C(=O)NC(=S)N2CCNC(=O)C2CC(=O)OC(C)C)cc1 (configuration not stated) | -13.5%
8 | S=C(NCCc1ccccc1)NCc1ccccc1Cl | 18.4%
9 | CCN1CCN(Cc2c(O)ccc3c(=O)c(-c4ccc(OC)c(OC)c4)c(C(F)(F)F)oc23)CC1 | 21.4% (active)
10 | CCCCNC(=S)NNC(=O)c1cc(C)on1 | 6.4%
11 | COc1ccc(N(C(=O)c2snc(C(N)=O)c2N)C(C(=O)NC2CCCC2)c2ccco2)cc1OC (configuration not stated) | 10.1%
12 | O=C(N/C(=C\c1ccc(O)cc1)C(=O)N1CCCCC1)c1ccccc1 | 11.3%
13 | O=C1CC(c2ccccc2)=NN1c1ccc([N+](=O)[O-])cc1 | 55% (active)
14 | COc1cc(OC)c(C(=O)Nc2ccccc2-c2ccccc2)cc1OC | -5.65%
15 | CC1CC(=O)N(CC(=O)Nc2cccc(Cl)c2)c2ccccc2S1(=O)=O (configuration not stated) | -4.68%
16 | O=C(CC1CCCCC1)NCc1ccco1 | -2.21%
17 | O=C1c2ccccc2S(=O)(=O)N1Cc1c(F)cccc1Cl | -12.9%
18 | CCc1ccc(N(CC(=O)NCc2cccnc2)S(=O)(=O)c2ccccc2)cc1 | 9.02%
19 | Cn1c2ccc(F)cc2c2nnc(NN)nc21 | -15%
20 | S=C(Nc1ccc(Br)cc1)NC1CCN(Cc2ccccc2)CC1 | -5.49%
21 | Cc1n[nH]c(=O)nc1N/N=C/c1cccs1 | 29.8% (active)
22 | COc1cc(/C=N/NC(=S)Nc2cccnc2)cc(OC)c1O | -4.42%
23 | CCCCC(=O)Nc1c2c(nn1-c1ccc([N+](=O)[O-])cc1)CS(=O)(=O)C2 | 19.5%
24 | Cc1nn(C(C)C(=O)N2CCOCC2)c(=O)c2nn(-c3ccccc3)c(C)c12 (configuration not stated) | -9.86%
25 | CCc1ccc(NC(=O)c2ccc(Cn3cc([N+](=O)[O-])cn3)cc2)cc1 | 51.8%
26 | COc1cc(N2CCCC2)c(OC)cc1/C=C(/C#N)c1cccc(Br)c1 | -23.2%
27 | COCCNC(=O)C1CCN(C(=O)C2CC(=O)N(c3ccc(C)cc3)C2)CC1 (configuration not stated) | -14.7%
